High-throughput results as filed in PubChem.
The sample as a whole holds a higher share of hits than the screen did.
NS1 function inh = qHTS Assay for Inhibitors of Influenza NS1 Protein Function. Potency, µM (highest dose often 46.1 µM). 270,000 tested, 0.4% active. AID 2326, 2010; calls by dose curve; also: actives are rising curves; nearly all actives have a fitted effect of over 50% in size
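OD600 was taken as the measure of yeast growth restored by compound in an NS1-expressing S. cerevisiae strain. Cells had been washed out of glucose medium and diluted 1:100 into galactose -URA medium, pH 6.0.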
AmpC inh no detg = qHTS Inhibitors of AmpC Beta-Lactamase (assay without detergent); 330,000 tested, 0.52% active; AmpC nitrocefin hydrolysis, absorbance 480 nm, 0.0001% Triton; P00811; Potency, µM (titrated, usually from 57.1 µM), actives largely listed as inhibitors; also: nearly all actives have a fitted effect of over 20% in size
Target sequence (P00811 whole entry, looked up): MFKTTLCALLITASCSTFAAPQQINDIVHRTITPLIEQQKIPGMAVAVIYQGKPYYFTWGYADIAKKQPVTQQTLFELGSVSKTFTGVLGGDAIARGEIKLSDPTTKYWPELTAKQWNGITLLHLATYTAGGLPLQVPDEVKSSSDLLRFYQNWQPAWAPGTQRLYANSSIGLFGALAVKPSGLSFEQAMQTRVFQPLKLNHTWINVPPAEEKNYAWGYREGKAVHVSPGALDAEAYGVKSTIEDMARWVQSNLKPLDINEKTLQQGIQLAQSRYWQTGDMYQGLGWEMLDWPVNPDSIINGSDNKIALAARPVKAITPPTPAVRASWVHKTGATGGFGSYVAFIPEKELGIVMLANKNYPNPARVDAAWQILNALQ
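AmpC (5.3 nM in the dispensed reagent) in 20 mM phosphate pH 7.0 with 0.01% (detergent screen) or 0.0001% Triton X-100 was preincubated with compounds for 15 min at room temperature. Nitrocefin was then added from an 800 uM solution, and hydrolysis was followed at 480 nm.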
AmpC detergent = qHTS Inhibitors of AmpC Beta-Lactamase (assay with detergent); AmpC hydrolysis of nitrocefin, absorbance 480 nm, 0.01% Triton; P00811; Potency, µM (series often up to 114 µM), actives largely listed as inhibitors; AID 485294, 2010; 370,000 tested, 0.041% active; also: nearly all actives have a fitted effect of over 25% in size
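20 mM phosphate pH 7.0 + 0.01% (detergent screen) or 0.0001% Triton X-100; 5.3 nM AmpC reagent; cpd preinc 15 min RT; nitrocefin (800 uM stock) to start; A480 q20 s × 4 min; Activity was normalised to no-enzyme and no-compound control wells.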
Cycloheximide cs = Cycloheximide Counterscreen for Small Molecule Inhibitors of Shiga Toxin. cell reporter, cycloheximide protein synthesis inhibition counterscreen. max response, %. 300,000 tested, 12% active. AID 2314, 2010; in the data active = max response mostly above about 13%, no sharp cut-off; inactive = mostly below about 14%; also: read at 38.3 µM for the half of the compounds with a filed dose
Shiga inhibitor = A qHTS for Small Molecule Inhibitors of Shiga Toxin | inhibition, % at 38.7 µM | 290,000 tested, 9.2% active | AID 2315, 2010 | Vero cells, Shiga toxin protein synthesis inhibition reporter; in the data active = inhibition mostly above about 28%, no sharp cut-off; inactive = mostly below about 43%
Of the large screens only hits and unclear results are named; the others gave an inactive call. Unless noted, calls follow the shape of the dose curve; as a rule, active = well fitted curve in the direction sought with a large enough effect; inconclusive = small, poorly fitted or top-dose-only effect, or another doubt; inactive = no such curve, though single readings can be large; an effect the other way counts as inactive or inconclusive.

O=C(Cn1cccc1C(=O)c1ccccc1)NCc1cccc(Cl)c1	Cycloheximide cs 32, Shiga inhibitor 53 (no result: NS1 function inh)
CC(C)(C)SCCNC(=O)/C=C/c1ccc(F)cc1	Cycloheximide cs 51, Shiga inhibitor 115
COc1ccc(OCC(=O)Nc2ccc3nc(C)sc3c2)cc1	AmpC detergent inconclusive (no result: NS1 function inh)
O=C(c1ccc(Br)s1)N1CCc2ccccc2C1	Cycloheximide cs 49, Shiga inhibitor 152
Cc1ccc(CCNC(=O)C2CCN(S(=O)(=O)c3ccc4c(c3)NC(=O)C(C)S4)CC2)cc1 (stereo unspecified)	none
CC(=O)Nc1c(-c2ccccc2)c2cc(Br)ccc2[nH]c1=O	none
CC1=NN(c2ccccc2)C(=O)C1C(=O)C(=O)Nc1ccc(F)cc1 (stereo unspecified)	Cycloheximide cs 30.1, Shiga inhibitor 78.7 (no result: NS1 function inh)
c1ccc(Nc2ncnc3c2oc2ccccc23)cc1	Cycloheximide cs 66, Shiga inhibitor 121 (no result: AmpC inh no detg)
O=C1Nc2ccccc2C1Cc1ccccn1 (stereo unspecified)	none
CCOC(=O)c1cnc2c(-c3ccccc3)cnn2c1N	AmpC detergent inconclusive, Cycloheximide cs 30, Shiga inhibitor 90
COc1ccc(OC)c(-n2nnnc2SCC(=O)NCc2ccc3c(c2)OCO3)c1	AmpC detergent inconclusive
CC(=O)c1cccc(NC(=O)Cn2nc(C(F)(F)F)c3c2CCC3)c1	none (no result: NS1 function inh, AmpC inh no detg, Cycloheximide cs, Shiga inhibitor)
COc1ccc(-c2cc(-c3nnc(-c4ccncc4)o3)c3ccccc3n2)cc1	none
COc1cc(NC(=O)C/C(C)=N/NC(=O)c2cccs2)c(OC)cc1Cl	Cycloheximide cs 25, Shiga inhibitor 67
O=C(O)Cn1c(=O)oc2cc(S(=O)(=O)N3CCOCC3)ccc21	none (no result: AmpC inh no detg, AmpC detergent, Cycloheximide cs, Shiga inhibitor)
c1ccc(-c2nnc(-c3ccncc3)o2)cc1	Cycloheximide cs 40
CCC(=O)Nc1ccc(NC(=O)C23CC4CC(CC(C4)C2)C3)cn1	AmpC detergent inconclusive
CCOC(=O)C1=C(CN2CCN(c3ccc(Cl)cc3)CC2)NC(=O)NC1c1ccc(F)cc1 (stereo unspecified)	none (no result: NS1 function inh, AmpC inh no detg, Cycloheximide cs, Shiga inhibitor)
COc1cccc(C(=O)Nc2ccc(NC(=O)C3C4C=CC(C4)C3C(=O)O)cc2)c1 (stereo unspecified)	Cycloheximide cs 41, Shiga inhibitor 142
COc1ccccc1-c1nnc(NC(=O)C(C)C)s1	none
CCn1c(CCCNC(=O)c2ccc(F)cc2)nc2ccccc21	AmpC inh no detg 35.5µM, AmpC detergent inconclusive
O=C(Nc1ccccc1)Nc1csc2ccccc12	Cycloheximide cs 51, Shiga inhibitor 148
COc1cccc(NC(=O)c2cnc(SC)nc2)c1	Cycloheximide cs 21
CCOC(=O)/C(C)=N/Nc1nc(-c2ccc(NC(C)=O)cc2)cs1	Cycloheximide cs 18
CC(C)CCNC(=O)c1ccc2nc(CCc3ccccc3)oc2c1	none (no result: NS1 function inh, AmpC inh no detg, Cycloheximide cs, Shiga inhibitor)
CCOC(=O)Cc1csc(NC(=O)c2sc3nc4c(C)cc(C)cc4cc3c2N)n1	NS1 function inh inconclusive, Cycloheximide cs 20
CCN(CC)c1ccc(NC(=O)COC(=O)/C=C/c2nc3ccccc3s2)cc1	Cycloheximide cs 14
Cc1ccc(-c2csc(N3C(=N)SCC3=O)n2)cc1	Cycloheximide cs 36, Shiga inhibitor 42
O=C(O)c1ccccc1-c1ccccc1C(=O)Nc1ccc2c(c1)CCC2	NS1 function inh inconclusive, AmpC detergent inconclusive (no result: Shiga inhibitor)
CCCc1nc2cc(Cl)c([N+](=O)[O-])cc2o1	none
CCCCC/C=C\C/C=C\C/C=C\C/C=C\CCCC(=O)NCCCC(=O)O	none (no result: NS1 function inh, AmpC inh no detg, AmpC detergent)
Cc1cccc(NC(=O)c2ccc(C(=O)Nc3cccc(C)c3)nc2)c1	Shiga inhibitor 64
COc1ccc(C(=O)N/N=C/c2ccc3cccc(OCc4ccccc4)c3n2)cc1	Cycloheximide cs 22, Shiga inhibitor 61
O=S(=O)(NCc1cn2ccsc2n1)c1ccc(Oc2ccccc2)cc1	AmpC inh no detg 4µM
CN1CCS/C1=C\C=C1/SC(=S)N(CC(=O)O)C1=O	none (no result: NS1 function inh)
Fc1cccc(F)c1/C=C/c1ccc2ccccc2n1	Cycloheximide cs 24.1, Shiga inhibitor 53.6
CN(C(=O)CSc1nc2ccccc2n1CC(=O)N(C)c1ccc(F)cc1)c1ccccc1	none (no result: NS1 function inh, AmpC inh no detg, Cycloheximide cs, Shiga inhibitor)
O=C(COc1ccccc1Cl)NC1CC1	Shiga inhibitor 92
COC(=O)[C@@H](NC(=O)CCc1nnc(-c2ccsc2)o1)C(C)C	Cycloheximide cs 50
O=C(N/N=C/C=C/c1ccc2c(c1)OCO2)C(O)c1ccccc1 (stereo unspecified)	Shiga inhibitor 47
CC(C)c1ccc(OC(=O)NCCO)cc1	AmpC detergent inconclusive, Cycloheximide cs 14.7, Shiga inhibitor 44.1
O=S(=O)(NCC1COc2ccccc2O1)c1ccc2ccccc2c1 (stereo unspecified)	AmpC detergent inconclusive
COc1ccc(OC)c(NC(=O)c2ccc(CSc3nnc(C)s3)cc2)c1	none
COc1ccc2nc(SCC(=O)N3CCNC3=O)[nH]c2c1	Cycloheximide cs 48, Shiga inhibitor 79
Cc1ncc(S(=O)(=O)C(C)(C)C)c(N)n1	none
Cc1nn2c(N)c(-c3ccccc3)cnc2c1-c1ccccc1	Cycloheximide cs 17
COc1ccc(/C=N/NC(=O)CN2CCCC2)cc1	none
O=C(NNC(=O)c1cc(-c2cccnc2)nc2ccccc12)Nc1ccc(Cl)cc1	Cycloheximide cs 44.5 (no result: NS1 function inh)
CSc1snnc1-c1ccccc1	none (no result: NS1 function inh)
CCc1c(C)nc(N2CCN(c3ccc(OC)cc3)CC2)[nH]c1=O	none
CCOC(=O)c1noc2ncn(CC(=O)Nc3ccccc3OC)c(=O)c12	none (no result: NS1 function inh, AmpC inh no detg, Cycloheximide cs, Shiga inhibitor)
NC(=O)C1CC(=O)N(c2ccc(OCc3ccc(Cl)cc3Cl)cc2)C1 (stereo unspecified)	Cycloheximide cs 25.6
Cc1ccc(-n2c3c(cc(-c4nc(-c5ccc(Cl)cc5)cs4)c2=O)C(=O)CC(C)(C)C3)cc1	none (no result: NS1 function inh, AmpC inh no detg, Cycloheximide cs, Shiga inhibitor)
O=C(CSc1ccccc1C(=O)O)c1ccccc1	none
C=CCNC(=O)O/N=C/c1csc([N+](=O)[O-])c1	Shiga inhibitor 32.4
O=C(OCCOc1ccccc1Cl)c1ccc(-n2cnnn2)cc1	Cycloheximide cs 36
CCOC(=O)Nc1cc(OCC)c(NC(=O)C2CC2)cc1OCC	none
COc1ccc(CNC(=O)C(=O)NCC(c2cccs2)S(=O)(=O)c2ccc(C)cc2)cc1 (stereo unspecified)	none (no result: NS1 function inh, AmpC inh no detg, Cycloheximide cs, Shiga inhibitor)
CC(=O)Nc1sc(NC(=O)c2ccc(C)cc2)nc1-c1cccs1	none
CCOC(=O)CSc1nnc(NC(=O)c2ccc3c(c2)OCO3)s1	none
